From PubChem
ELG1 DNA repair – blocks ELG1-dependent DNA repair in HEK293T cells. HEK293T ELG1-luciferase reporter, luminescence, 16 h; DNA damage induced by 5-fluorouridine. Potency, µM (titrated, usually from 46.1 µM), without a hit: top-dose activity change, negative = inhibition, actives largely listed as inhibitors. 330,000 tested, 2.3% active; note: potency is the fitted concentration of half-maximal effect; nearly all actives have a fitted effect of over 55% in size
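Luminescence from the luciferase reporter, measured 30 min after ONE-Glo reagent at room temperature, was the read-out. Beforehand, 2,000 cells per well were exposed for 16 hr at 37 °C to 5-fluorouridine together with compound or vehicle.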
TDP1 cell CPT – growth inhibition of DT40 Tdp1-/-;hTDP1 cells with camptothecin (screen for TDP1 inhibitors); chicken DT40 Tdp1-/-;hTDP1 cells + 20 nM CPT, ATP luminescence, 48 h; Potency, µM (titrated, usually from 46.2 µM), without a hit: at the top dose activity change, negative = growth inhibition, actives largely listed as inhibitors; 420,000 tested, 12% active; AID 686979; note: potency is the fitted concentration of half-maximal effect; nearly all actives have a fitted effect of over 55% in size
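Chicken DT40 Tdp1-/- cells stably complemented with human TDP1 were seeded at 400 cells/well in medium containing 20 nM camptothecin, exposed to pin-transferred compounds, and grown at 37 °C for at least 48 hr. Viability was read as ATP luminescence.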
HT1080-NT tox – kills 2HG-producing HT-1080-NT fibrosarcoma cells. Potency, µM (series often up to 46.1 µM), for the others: top-dose activity, negative = less viability, most hits filed as cytotoxic. HT-1080-NT fibrosarcoma viability, CellTiter-Glo ATP luminescence, 48 h. AID 686970. 360,000 tested, 1.6% active;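 note: NT is the 2HG producing partner of a matched IDH1 knockdown line; potency is the fitted concentration of half-maximal effect; 0% = DMSO-treated cells and -100% = media-only wells without cells; nearly all actives have a fitted effect of over 55% in size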
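A 48-hour cytotoxicity screen used HT-1080-NT cells plated 2 hours before compound delivery. ATP-based CellTiter-Glo luminescence measured viability, normalized to DMSO and no-cell controls.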
TDP1 cell noCPT – qHTS for Inhibitors of human tyrosyl-DNA phosphodiesterase 1 (TDP1): qHTS in cells in absence of CPT | Potency, µM (top dose mostly 46.2 µM), inactives show at the top dose activity change, negative = growth inhibition, usual class: inhibitors | 420,000 tested, 15% active | AID 686978, 2013 | DT40 Tdp1-/- hTDP1 cells, no CPT, ATP luminescence, 48 h; note: potency is the fitted concentration of half-maximal effect; nearly all actives have a fitted effect of over 55% in size
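Camptothecin absent (DMSO only). Human TDP1-complemented DT40 knockout cells, 400 cells/well, 37 °C for minimum 48 hr; ATP measured via CellTiter-Glo, 30 min dark incubation, luminescence.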
HT1080 IDH1KD tx – kills HT-1080 cells with IDH1 knockdown; HT-1080 IDH1 knockdown viability, ATP luminescence, 48 h; 360,000 tested, 2% active; AID 686971; Potency, µM (doses to about 46.1 µM), without a hit: top-dose activity, negative = toxicity, actives largely listed as cytotoxic;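 note: potency is the fitted concentration of half-maximal effect; 0% = DMSO wells and -100% = cell-free medium wells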
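IDH1KD HT-1080 cells, 750/well, RPMI + 5% FBS; compound pinned after 2 h settling; 48 h, 37 °C; CellTiter-Glo luminescence; % activity normalised to DMSO and no-cell wells; curves fitted, classed by r2 and efficacy.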
IL1B secr inh – inflammasome signaling inhibition, IL-1 beta readout. activity change, % at 57.5 µM. AID 743279. THP-1 LPS/ATP IL-1B secretion, AlphaLISA, 16 h; stronger effect = lower value. 360,000 tested, 4.7% active; in the data active = activity change below about -50%; inconclusive = mostly about -30% to -49%
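THP-1 cells pretreated 1 hr with compounds (up to 57.5 uM final), then stimulated with LPS (250 ng/mL final) plus ATP (1.25 mM final); secreted IL-1B measured by AlphaLISA after 16 hr, decreased signal indicating inhibition.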
An asterisk follows results filed as active; i = inactive; ? = inconclusive; / = no result given; ! = not confirmed by another sample; [ ] = remark or other dose. Compounds with a hit are over-represented: about 19% of the library has one in this group of screens. Unless noted, calls come from the whole dose curve; as a rule, active = well fitted curve in the direction sought with a large enough effect; inconclusive = small, poorly fitted or top-dose-only effect, or another doubt; inactive = no such curve, though single readings can be large; an effect the other way counts as inactive or inconclusive. Unless noted, % is set by controls: 0 for no effect and ±100 for the full control effect.

SMILES	ELG1 DNA repair	TDP1 cell CPT	HT1080-NT tox	TDP1 cell noCPT	HT1080 IDH1KD tx	IL1B secr inh
COc1ccccc1Cn1c(C)nc2ccccc21	?	-28%	-2%	?	-16%	/
CCCCOCCCNC(=O)C[C@@H]1C[C@@]2(C(=O)OCC)CCCC=C2N(Cc2cccc3ccccc23)C1=O	/	18µM*	?	13µM*	?	?
O=C(CNC(=O)c1ccccc1)OCC(=O)c1ccccc1	/	0%	/	?	/	/
COc1ccc(NC(=O)CSc2nnc(CN3CCOCC3)n2C)cc1Cl	/	-8%	0%	10%	-4%	0
COc1cc2nc(N(CCCN(C)C)C(=O)c3ccc(S(=O)(=O)N(C)C4CCCCC4)cc3)sc2cc1OC	-5%	?	3%	16µM*	7%	-79*
COc1ccc(/C=c2\sc3nc(-c4ccccc4)c(-c4ccccc4)n3c2=O)cc1OC	11%	?	7%	16µM*	3%	-9
Cn1cc(SCC(=O)N2CCN(c3ccccc3)CC2)c2ccccc21	-10%	21µM*	-10%	?	0%	-2
CCOc1ccc(-c2nnc(SCC(=O)N(CC)c3cccc(C)c3)o2)cc1	/	21µM*	/	10µM*	/	/
Cc1ccc(C)n1Cc1ccccc1Cl	7%	2%	-2%	-13%	-7%	-6
Cc1ccccc1CSCC(=O)N1CCN(c2ccccc2)CC1	?	-13%	10%	?	6%	-8
Cc1ccc(CN(Cc2ccco2)C(=O)COc2ccccc2C)cc1	/	21µM*	/	16µM*	/	/
CCOC(=O)c1cnc2ccc(OCC)cc2c1Nc1cc(Cl)c(OC)cc1OC	/	15µM*	/	26µM*	/	/
O=C(CC(Nc1cccc(Cl)c1Cl)C(=O)O)c1ccccc1 (stereo not drawn)	14%	-22%	-17%	12%	0%	37
COc1cccc(-c2nnc(SCC(=O)N(C)c3ccccc3)o2)c1	/	?	/	10µM*	/	/
Cc1cccc(NC(=S)NNC(=O)CCn2cc(C)cn2)c1	12%	3%	1.3µM*	-3%	2.8µM*	-14
Cc1ccc(Sc2cnc(N)nc2C)cc1	-6%	?	2%	16µM*	-4%	-11
C=C1c2ccccc2O[C@H](C(=O)OCC)[C@@H]1C1CCCCC1	2%	?	12%	?	3%	48
O=C(COc1ccccc1F)NC1CC(=O)N(c2ccc3c(c2)OCCO3)C1 (stereo not drawn)	/	-20%	/	-6%	/	/
CCN(CC)CCn1c(NCc2nc3ccccc3n2Cc2ccccc2)nc2ccccc21	-17%	?	?	?	11µM*	-59*
COc1cc(Cl)ccc1OC1(C)CCN(Cc2ccccc2OC(F)F)C1 (stereo not drawn)	/	21µM*	-15%	21µM*	-17%	-5
CN(CC(=O)NC(=O)NCc1ccccc1)CC(=O)Nc1ccc(Cl)c(Cl)c1	18µM*	26µM*	-26%	?	?	-8
CC(Sc1nc(N)cc(=O)[nH]1)C(=O)Nc1ccc(N2CCOCC2)cc1 (stereo not drawn)	/	-7%	12%	-10%	6%	-4
COC(=O)c1ccc(C(=O)OC)c(NC(=O)c2c(-c3ccccc3)c(-c3ccccc3)nn(C)c2=O)c1	/	?	/	15µM*	/	/
CCOc1ccc2oc(C(=O)N(C)CCc3ccc(OC)c(OC)c3)c(C)c2c1	18µM*	21µM*	2%	?	3%	-12
O=C(c1ccc(S(=O)(=O)N2CCCCC2)cc1)N1CCN(CCN2C(=O)c3cccc4cccc(c34)C2=O)CC1	3.3µM*	13µM*	3%	12µM*	-3%	-3
SMILES	ELG1 DNA repair	TDP1 cell CPT	HT1080-NT tox	TDP1 cell noCPT	HT1080 IDH1KD tx	IL1B secr inh
O=C(CCC(=O)N1CCOCC1)NCc1cccc(C(F)(F)F)c1	17%	-3%	6%	7%	7%	2
CCCOc1ccccc1C1CC(=O)NC2=C1C(=O)CCC2 (stereo not drawn)	-11%	4.1µM*	12µM*	4.1µM*	8.2µM*	53
CC(O)(COc1ccccc1)c1ccc2c(c1)CN(C/C=C/c1ccco1)CCO2 (stereo not drawn)	/	-11%[9.04 µM]	/	?	/	/
Cc1ccnc2nc(C(=O)OCC(=O)Nc3ccc4c(c3)OCCO4)nn12	?	-12%	10%	-6%	11%	5
CC1(C(=O)NS(=O)(=O)c2ccccc2C(F)(F)F)CCN1C(=O)CCc1cccs1 (stereo not drawn)	/	-15%	14%	-4%	4%	24
COc1ccc(/C=C/C(=O)Nc2ccc(C(N)=O)cc2)cc1OC	0%	26%	?	-10%	?	15
CC(=O)NC(CC(=O)OCC(=O)c1ccc(NC(=O)CC(C)C)cc1)c1ccccc1 (stereo not drawn)	7%	-19%	-3%	3%	1%	2
Cc1ccc(CNC(=O)Cn2cnc(S(=O)(=O)N3CCC(C)CC3)c2)o1	18%	0%	15%	30%	2%	9
O=[N+]([O-])c1cc(C(F)(F)F)ccc1NCCOc1ccccc1	?	-12%	-4%	-20%	-2%	-78*
O=NN(C(=O)NCc1cccnc1)C1CCCCC1	/	-21%	20%	0%	12%	9
O=C(NNC(=O)c1ccccc1-n1cccc1)c1ccc(Cl)nc1	-2%	5%	-8%	21%	-3%	18
Cc1nc2ccccc2c(C)c1CC(=O)N(C)CC(=O)Nc1cccc(F)c1	-22%	2%	-30%	-26%	-21%	-8
Cc1ccc(-c2[nH]c3ccccc3c2SCCNC(=O)c2cc3ccccc3oc2=O)cc1	-22%	?	?	?	?	0
CCc1noc(C)c1C(=O)N1CCN(c2cccc(Cl)c2)CC1	/	?	0%	?	4%	9
COc1ccc2c(c1)[C@H]1[C@H](CO2)[C@H](c2ccccc2)[C@]2(C)C(=O)N(Cc3ccc(C)cc3)CC(=O)N12	18µM*	15µM*	?	?	-17%	-56*
C[C@@H]1CC(=O)[C@H]2CC(CO)=CCC[C@@H]2[C@@]1(C)CC/C(=C/CO)CO	?	-5%	1%	-5%	5%	-3
COc1cccc(C=Cc2nccc3ccccc23)c1OC	/	?	-28%	16µM*	-26%	-58*
C=CCc1cccc(/C=N/NC(=O)CCC(=O)Nc2ccc(C)cc2)c1O	-32%	15µM*	-30%	10µM*	?	60
COC(=O)c1cc(S(=O)(=O)n2nc(C)c(Br)c2C)c(Cl)cc1Cl	7%	26µM*	?	15µM*	?	-85*
CCOc1ccccc1C1CC(=O)NC2=C1C(=O)CCC2 (stereo not drawn)	-15%	?	?	16µM*	23µM*	23
CCOC(=O)C1CCN(C(=O)c2ccccc2NS(=O)(=O)c2ccc(C)cc2)CC1	-10%	?	0%	-16%	-4%	0
CC(C)c1ccc(-n2cnn(-c3ncccc3[N+](=O)[O-])c2=O)cc1	?	2%	-12%	?	-17%	35
O=C(NC1CCCC1)C1c2ccccc2OCC(=O)N1Cc1cccnc1 (stereo not drawn)	/	3%	-2%	-4%	3%	-3
